KCNQ2 enhance = potentiators of rat KCNQ2 potassium channel | Potassium voltage-gated channel subfamily KQT member 2 (Rattus norvegicus), O88943 | CHO-K1 KCNQ2, FluxOR thallium flux fluorescence; hits give high values | B-score at 10 µM | hit rate 0.54% among 310,000;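 active = fluorescence ratio B-score at least 3 SD of library B-scores, with initial fluorescence B-score within 3 of them, cut at about 5.3 in these data; same plate scores as AID 2156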;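 also: B-score of peak minus minimum over baseline fluorescence ratio after K+ and Tl+ stimulus; positive B-score means potentiation of KCNQ2 with more thallium influx and brighter signal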
KCNQ2 inh = rat KCNQ2 potassium channel inhibitors, primary screen, cell-based, CHO-K1, FluxOR thallium flux, B-score | AID 2156, 2009 | 20 min; hits give low values | B-score at 10 µM | hit rate 1.1% among 310,000;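 active = fluorescence ratio B-score at most minus 3 library SDs, with starting brightness B-score within 2 library SDs, cut at about -5.5 in these data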
Large screens that a line does not name were inactive. This is a sample that favours compounds with a hit; in the whole collection about 1.6% have one here.

Cc1cccc(NS(=O)(=O)c2cccc(C(=O)N3CCCC(C(F)(F)F)C3)c2)c1 (stereo not drawn)	none
Cc1ccccc1CN1CCN(Cc2cc(=O)c3ccccc3[nH]2)CC1CCO (stereo not drawn)	none
CCOC(=O)CNC(=S)N(Cc1ccco1)Cc1ccccc1Cl	KCNQ2 inh -6.5
CCCN(c1ccccc1F)S(=O)(=O)c1c[nH]c(C(=O)OC)c1	none
Cc1cc(Sc2ncnc(N)c2[N+](=O)[O-])ncn1	KCNQ2 inh -5.87
CN(C(=O)c1cccc(NC(=O)c2cccs2)c1)c1ccccc1	none
CCNc1nc(NC(C)C)nc(SCCOc2ccc(C)cc2)n1	KCNQ2 inh -5.6
Cc1cc(C)c(S(=O)(=O)c2cccc(Cl)c2)c(Cl)n1	none (no result: KCNQ2 enhance)
CC(C)[C@H](NC(=O)N1CCn2c1nc1ccccc12)C(=O)NC1CCCCC1	none (no result: KCNQ2 enhance)
O=C(NNC(=S)NC(=O)c1ccc(Br)cc1)c1ccc([N+](=O)[O-])cc1	none
O=S(=O)(c1cc(Cl)ccc1Cl)N1CCN(c2ccccn2)CC1	none
CC(=O)O[C@@H]1[C@@H](O)[C@@H](O)[C@H](Oc2c(-c3ccc(O)cc3)oc3c(CC=C(C)C)c(O)cc(O)c3c2=O)O[C@H]1C	KCNQ2 inh -10
CNc1nc(SCC(=O)Nc2ccccc2)nc(N2CCOCC2)n1	none (no result: KCNQ2 enhance)
O=C(c1cc(-c2ccc(Cl)cc2)nc2ccccc12)N1CCOCC1	none (no result: KCNQ2 enhance)
CC1Oc2ccccc2N(CC(=O)N2CCCCCC2)C1=O (stereo not drawn)	none
COC(=O)c1cn(C(=O)c2cc(C)cc(C)c2)c2ccccc12	none
Cc1ccc2c(c1)cc1c(=O)n(CC(=O)N3CCCC3)nc(C)n12	none
CCc1ccc(-c2nc(CN3CCC(C(=O)NCCN(CC)c4ccccc4)CC3)c(C)o2)cc1	KCNQ2 inh -6.5
CNC(=S)N/N=C/c1cc(Br)cc(Br)c1O	KCNQ2 enhance 7.01
CCCCCCCC(=O)Nc1cc(C(=O)NCCC)ccc1N1CCC2(CC1)CC(c1ccccc1)=NO2	KCNQ2 inh -6
CCCCCCCC(=O)NNC(=O)Cc1ccccc1	none
CC1(C)C2CCC1(CS(=O)(=O)NCc1ccc(Cl)cc1Cl)C(=O)C2 (stereo not drawn)	KCNQ2 inh -5.88
Cc1nc(N)sc1-c1csc(Nc2ccc(Cl)cn2)n1	none
CCN=C(NCC)SC1CC(=O)N(c2cccc(OCC)c2)C1=O (stereo not drawn)	KCNQ2 inh -6.2
N#Cc1ccccc1Sc1ccccc1C(=O)OCC(=O)NC12CC3CC(CC(C3)C1)C2	KCNQ2 enhance 6.3
COc1cc2c(-c3ccccc3)c(C)oc2cc1/C=N/NC(N)=S	none
Cc1ccnc(NCc2ccccc2O)c1	none
CNC(=O)c1sccc1SCc1ccc(Cl)cc1Cl	none (no result: KCNQ2 enhance)
COc1ccc(N(CC(O)Cn2cnc3ccccc32)S(=O)(=O)c2ccc(C)cc2)cc1 (stereo not drawn)	none (no result: KCNQ2 enhance)
CCOC(=O)N1CCN(C(=O)c2cccc(N3C(=O)NC4CC3(C)Oc3ccccc34)c2)CC1 (stereo not drawn)	none
COc1ccc(C(=O)Nc2ccccc2C(=O)N/N=C/c2cccc3ccccc23)cc1	KCNQ2 inh -5.8
CC12CCC(C(=O)NC3CCCCC3)([C@H](Br)C1=O)C2(C)C (stereo partly drawn)	none
Cc1cc(C)c(S(=O)(=O)NCc2ccc3c(c2)OCO3)c(C)c1	none (no result: KCNQ2 enhance)
S=C(Nc1ccc(Nc2ccccc2)cc1)N1CCN(c2ncccn2)CC1	none
Cc1ccc(N(CC(=O)Nc2cccc(C)c2)S(=O)(=O)c2cccc3nonc23)cc1	none
Cc1ccc(O)c(Nc2nc(-c3ccccc3)nc3ccccc23)c1	none
CCOc1cc(CNCc2cccs2)cc(Br)c1OCC	none (no result: KCNQ2 enhance)
CC(=O)Nc1ccc(NC(=O)c2ccccc2N(C)S(=O)(=O)c2ccccc2)cc1	none (no result: KCNQ2 enhance)
COc1ccccc1OCC(=O)NCCSCc1ccccc1Cl	KCNQ2 inh -6.2
O=C(N/N=C/c1cccc([N+](=O)[O-])c1)C1CC1c1ccccc1 (stereo not drawn)	KCNQ2 enhance 15
CC(C)OC(=O)/C(=C\c1cccc2ccccc12)NC(=O)c1ccccc1	none (no result: KCNQ2 enhance)
CN(C(=O)c1ccc(COc2ccccc2Br)o1)c1ccccc1	KCNQ2 inh -6.2
COc1ccc(-n2nc(C(=O)N3CCC(N4CCCCC4)CC3)c3c4ccccc4n(C)c3c2=O)cc1	none (no result: KCNQ2 enhance)
COc1ccc(S(=O)(=O)N(CC(=O)NN=C2CCN(C)CC2)c2cc(Cl)ccc2OC)cc1OC	none (no result: KCNQ2 enhance)
COc1ccc(Nc2nc(C(=O)NCc3ccco3)cs2)cc1	none (no result: KCNQ2 enhance)
O=C(CCN1CCCCC1)c1ccccc1	none (no result: KCNQ2 enhance)
Cc1ccc(S(=O)(=O)NCc2cccnc2)cc1C(=O)N1CCCC1	none (no result: KCNQ2 enhance)
CCc1ccc(NC(=O)Cc2ccc(NC3=NC4CS(=O)(=O)CC4S3)cc2)cc1 (stereo not drawn)	none (no result: KCNQ2 enhance)
Cc1ccccc1N/C(SCc1ccc(Cl)cc1)=C(/C#N)C(=O)NCc1ccco1	KCNQ2 inh -7
O=C(O)c1ccc2c(c1)C(=O)N(c1ccc([N+](=O)[O-])cn1)C2=O	none (no result: KCNQ2 enhance)
CC(NC(=O)c1ccc(Br)cc1)C(=O)NC1=NCCS1 (stereo not drawn)	KCNQ2 enhance 7.41
CCc1ccc(NC(=S)NCc2ccccc2)cc1	none
